# In article PMC8384837, “Expanding the binding specificity for RNA recognition by a PUF domain”:
# Tests used:
# Test in all cases: yeast three-hybrid, YBZ-1, SC-Leu-His + 0.5 mM 3-AT, 4 days
# Conditions in all cases: tags: N-Gal4 AD-HA kept; label: inside an RPR1-promoter hybrid RNA with tandem MS2 sites; ssRNA
# PUM1 PUF domain R5-AAD = PUM1 PUF domain R5-AAD (Homo sapiens, UniProt Q14671 828-1176, C1007A;R1008A;Q1011D)
# Method in brief: (§1)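 The interaction score is the log change in how often each variant appears, from input to selection. Frequencies came from PCR-amplified, Illumina-sequenced repeat regions of Pumilio-1 PUF domain libraries grown in strain YBZ-1 (LexA–MS2 coat fusion, HIS3 reporter) alongside matching RNA elements. Input plates were SC-Leu and selection plates were SC-Leu-His + 0.5 mM 3-AT, each for four days, and the log2 calculation used a pseudocount of 1 where a variant was absent.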
# PUM1 PUF domain R6-FWV = molecular target: T1, PUM1 PUF domain R6-FWV (Homo sapiens, UniProt Q14671 828-1176, N1043F;Y1044W;Q1047V)
# T1 sequence: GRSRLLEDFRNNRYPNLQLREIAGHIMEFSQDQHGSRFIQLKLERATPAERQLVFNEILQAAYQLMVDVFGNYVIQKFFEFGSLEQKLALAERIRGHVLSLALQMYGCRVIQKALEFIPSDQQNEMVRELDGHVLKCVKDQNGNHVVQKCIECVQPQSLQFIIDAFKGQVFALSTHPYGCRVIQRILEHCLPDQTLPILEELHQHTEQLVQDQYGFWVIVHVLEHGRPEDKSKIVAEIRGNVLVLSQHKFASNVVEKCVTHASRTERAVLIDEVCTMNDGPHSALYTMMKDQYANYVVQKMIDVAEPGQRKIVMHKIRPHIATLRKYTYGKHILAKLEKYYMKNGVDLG
# Method in brief: as §1
# PUM1 PUF domain R4-DWM = PUM1 PUF domain R4-DWM (Homo sapiens, UniProt Q14671 828-1176, N971D;H972W;Q975M)
# Method in brief: as §1
# PUM1 PUF domain R8-RRV = PUM1 PUF domain R8-RRV (Homo sapiens, UniProt Q14671 828-1176, N1122R;Y1123R;Q1126V)
# Method in brief: as §1
# PUM1 PUF domain R3-DHL = PUM1 PUF domain R3-DHL (Homo sapiens, UniProt Q14671 828-1176, C935D;R936H;Q939L)
# Method in brief: as §1
# PUM1 PUF domain R3-TYH = PUM1 PUF domain R3-TYH (Homo sapiens, UniProt Q14671 828-1176, C935T;R936Y;Q939H)
# Method in brief: as §1
# PUM1 PUF domain R5-ASR = PUM1 PUF domain R5-ASR (Homo sapiens, UniProt Q14671 828-1176, C1007A;R1008S;Q1011R)
# Method in brief: as §1
# PUM1 PUF domain R5-WSR = PUM1 PUF domain R5-WSR (Homo sapiens, UniProt Q14671 828-1176, C1007W;R1008S;Q1011R)
# Method in brief: as §1
# PUM1 PUF domain R3-WYS = PUM1 PUF domain R3-WYS (Homo sapiens, UniProt Q14671 828-1176, C935W;R936Y;Q939S)
# Method in brief: as §1
# PUM1 PUF domain R3-FIG = PUM1 PUF domain R3-FIG (Homo sapiens, UniProt Q14671 828-1176, C935F;R936I;Q939G)
# Method in brief: as §1
sequence,measurement,setting,value
GGCUAGAACUAGUGGAUCCCCCGGCGCCCGGCGGCUCGAGCCCGGGUAAGUGUGAAUAGUCUGCAUGCCGCCGGGCGCCAUGCCUGCAGGUCGACUCUAGAAAACAUG,binding signal,PUM1 PUF domain R5-AAD,2.97 log2 enrichment (interaction score)
GGCUAGAACUAGUGGAUCCCCCGGCGCCCGGCGGCUCGAGCCCGGGUAAGUGUAAAUAGUCUGCAUGCCGCCGGGCGCCAUGCCUGCAGGUCGACUCUAGAAAACAUG,binding signal,PUM1 PUF domain R6-FWV,4.97 log2 enrichment (interaction score)
same,binding signal,PUM1 PUF domain R4-DWM,6.03 log2 enrichment (interaction score)
same,binding signal,PUM1 PUF domain R8-RRV,0.86 log2 enrichment (interaction score)
same,binding signal,PUM1 PUF domain R3-DHL,3.42 log2 enrichment (interaction score)
same,binding signal,PUM1 PUF domain R3-TYH,2.88 log2 enrichment (interaction score)
GGCUAGAACUAGUGGAUCCCCCGGCGCCCGGCGGCUCGAGCCCGGGUAAGUGUCAAUAGUCUGCAUGCCGCCGGGCGCCAUGCCUGCAGGUCGACUCUAGAAAACAUG,binding signal,PUM1 PUF domain R5-ASR,5.07 log2 enrichment (interaction score)
same,binding signal,PUM1 PUF domain R5-WSR,5.87 log2 enrichment (interaction score)
GGCUAGAACUAGUGGAUCCCCCGGCGCCCGGCGGCUCGAGCCCGGGUAAGUGUUAAUAGUCUGCAUGCCGCCGGGCGCCAUGCCUGCAGGUCGACUCUAGAAAACAUG,binding signal,PUM1 PUF domain R5-ASR,1.28 log2 enrichment (interaction score)
GGCUAGAACUAGUGGAUCCCCCGGCGCCCGGCGGCUCGAGCCCGGGUAAGUGUACAUAGUCUGCAUGCCGCCGGGCGCCAUGCCUGCAGGUCGACUCUAGAAAACAUG,binding signal,PUM1 PUF domain R4-DWM,4.24 log2 enrichment (interaction score)
GGCUAGAACUAGUGGAUCCCCCGGCGCCCGGCGGCUCGAGCCCGGGUAAGCGUAAAUAGUCUGCAUGCCGCCGGGCGCCAUGCCUGCAGGUCGACUCUAGAAAACAUG,binding signal,PUM1 PUF domain R8-RRV,2.4 log2 enrichment (interaction score)
GGCUAGAACUAGUGGAUCCCCCGGCGCCCGGCGGCUCGAGCCCGGGUAAGUGUAAGUAGUCUGCAUGCCGCCGGGCGCCAUGCCUGCAGGUCGACUCUAGAAAACAUG,binding signal,PUM1 PUF domain R3-WYS,2.89 log2 enrichment (interaction score)
same,binding signal,PUM1 PUF domain R3-FIG,3.51 log2 enrichment (interaction score)
